From PubChem BioAssay (NCATS)
Records with an inconclusive call do not appear. Activity calls are given as the source filed them. Calls follow the shape of the full dose curve.

Legend:
[1] = Primary qHTS for inhibitors of SARS-S pseudo-typed particle cell entry (AID 1479145); also: nearly all actives have a fitted effect of over 45% in size
[2] = Primary qHTS for Huh7 cytotoxicity: counterscreen for inhibitors of MERS-S pseudotyped particle cell entry (AID 1479147)
[3] = Primary qHTS for inhibitors of MERS-S pseudo-typed particle cell entry (AID 1479149); also: nearly all actives have a fitted effect of over 60% in size
[4] = Primary qHTS for Vero E6 cytotoxicity: counterscreen for inhibitors of SARS-S pseudo-typed particle cell entry (AID 1479150)

Measured: Potency

COc1ccc(Cl)cc1C(=O)NCCc1ccc(S(=O)(=O)NC(=O)NC2CCCCC2)cc1
inactive: [1] | [2] | [3] | [4]

CCOC(=O)[C@H](CCc1ccccc1)N[C@@H](C)C(=O)N1Cc2ccccc2C[C@H]1C(=O)O
inactive: [1] | [2] | [3] | [4]

CCCCNC(=O)NS(=O)(=O)c1ccc(C)cc1
inactive: [1] | [2] | [3] | [4]

CCCN(CCC)CCc1cccc2c1CC(=O)N2
inactive: [1] | [2] | [3] | [4]

CCCc1nc2c(C)cc(-c3nc4ccccc4n3C)cc2n1Cc1ccc(-c2ccccc2C(=O)O)cc1
inactive: [1] | [2] | [3] | [4]
